Compound activity deposited in PubChem BioAssay by National Center for Advancing Translational Sciences (NCATS).
RORg inh – qHTS for inhibitors of ROR gamma transcriptional activity. Drosophila S2 Gal4-RORgamma UAS-luciferase reporter, 20 h. Potency, µM (titrated, usually from 53.6 µM), actives largely listed as inhibitors. 310,000 compounds, 5.4% hits; also: nearly all actives have a fitted effect of over 60% in size
Target sequence (P51450 whole entry, looked up, the tested form may be a part): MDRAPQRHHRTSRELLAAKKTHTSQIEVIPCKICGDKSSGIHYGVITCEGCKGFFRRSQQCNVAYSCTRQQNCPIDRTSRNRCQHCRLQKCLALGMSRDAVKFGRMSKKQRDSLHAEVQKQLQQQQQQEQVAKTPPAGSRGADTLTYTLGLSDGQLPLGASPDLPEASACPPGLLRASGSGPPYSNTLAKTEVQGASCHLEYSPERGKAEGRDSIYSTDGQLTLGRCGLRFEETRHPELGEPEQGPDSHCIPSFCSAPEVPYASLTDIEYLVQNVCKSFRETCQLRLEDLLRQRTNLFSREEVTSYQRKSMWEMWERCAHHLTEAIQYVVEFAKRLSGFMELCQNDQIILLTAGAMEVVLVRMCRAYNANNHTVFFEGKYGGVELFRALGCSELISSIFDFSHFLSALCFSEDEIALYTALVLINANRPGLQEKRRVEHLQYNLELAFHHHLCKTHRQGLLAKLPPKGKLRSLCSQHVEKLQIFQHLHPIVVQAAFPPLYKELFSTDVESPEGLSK
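A Gal4/UAS one-hybrid system in insect cells: metallothionein-promoter Gal4–ROR gamma fusion plus Photinus luciferase reporter. Copper sulfate 700 uM final, 20 hr ambient incubation, luminescent detection after 10 min with reagent.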
VP16 counter – VP16 counterscreen qHTS for inhibitors of ROR gamma transcriptional activity; Drosophila S2 Gal4-VP16 UAS-luciferase, luminescence, 20 h; Potency, µM (top dose mostly 53.6 µM), hits mostly inhibitors; 310,000 compounds, 3.5% hits;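 also: Gal4-VP16 expression switched on by copper sulfate through the metallothionein promoter; nearly all actives have a fitted effect of over 50% in size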
MCF10A rereplic – A quantitative high throughput screen for small molecules that induce DNA re-replication in MCF 10a normal breast cells | MCF 10A DNA re-replication, Hoechst nuclear intensity, 48 h | Potency, µM (doses to about 46.1 µM), usual class: activators | 350,000 compounds, 2.9% hits | AID 624296, 2012; also: nearly all actives have a fitted effect of over 50% in size
IL1B secr inh – qHTS for Inhibitors of Inflammasome Signaling: IL-1-beta AlphaLISA Primary Screen; THP-1 LPS/ATP IL-1B secretion, AlphaLISA, 16 h; active compounds read low; activity change, % at 57.5 µM; 360,000 compounds, 4.7% hits; in the data active = activity change below about -50%; inconclusive = mostly about -30% to -49%
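THP-1 cells pretreated 1 hr with compounds (up to 57.5 uM final), then stimulated with LPS (250 ng/mL final) plus ATP (1.25 mM final); secreted IL-1B measured by AlphaLISA after 16 hr, decreased signal indicating inhibition.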
SW480 rereplic – A quantitative high throughput screen for small molecules that induce DNA re-replication in SW480 colon adenocarcinoma cells; SW480 DNA re-replication, Hoechst DNA content imaging, 48 h; Potency, µM (top dose mostly 46.1 µM), usual class: activators; 340,000 compounds, 1.8% hits; AID 624297, 2012; also: nearly all actives have a fitted effect of over 55% in size
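Image-based DNA-content assay: after two days of treatment, nuclei were labelled with the DNA dye Hoechst and imaged, and hits were compounds raising the count of nuclei showing high fluorescence intensity.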
Numbers stand for hits; ! = repeats disagree; [ ] = another dose, or the depositor's remark. Rows were chosen to be rich in hits. Some 11% of all compounds tested hit in one or more screens of this group. Unless noted, calls follow the shape of the dose curve; as a rule, active = well fitted curve in the direction sought with a large enough effect; inconclusive = small, poorly fitted or top-dose-only effect, or another doubt; inactive = no such curve, though single readings can be large; an effect the other way counts as inactive or inconclusive.

C=C(C)C1Cc2c(C)nn(-c3cccc4cccnc34)c2C1 (configuration not stated) was read as RORg inh 14µM, VP16 counter inactive, MCF10A rereplic inactive, IL1B secr inh inactive and SW480 rereplic inactive.
`C=CCn1c(COc2ccccc2)nnc1SCC(=O)N/N=C/c1cc(Cl)ccc1O` gave RORg inh 12.6µM, VP16 counter inconclusive, MCF10A rereplic inactive, IL1B secr inh inactive and SW480 rereplic inconclusive.
Screening COCCNC(=S)N/N=C/c1ccc(OCc2ccc(C(=O)OC)cc2)c(OC)c1 returned RORg inh 2.2µM, VP16 counter 7.1µM, MCF10A rereplic inactive, IL1B secr inh inactive and SW480 rereplic inactive.
`Cc1ccc(/C=N/NC(=O)c2cccc(S(=O)(=O)Nc3cccc(Cl)c3)c2)o1` gave RORg inh 12.6µM, VP16 counter inconclusive, MCF10A rereplic inactive, IL1B secr inh inactive and SW480 rereplic inactive.
For Cc1cccc(N2CCN(C(=O)CCCCCn3c(=S)[nH]c4ccc(N5CCOCC5)cc4c3=O)CC2)c1C the results were RORg inh 7.08µM, VP16 counter 11.2µM, MCF10A rereplic inconclusive, IL1B secr inh inactive and SW480 rereplic inactive.
For COc1ccc(-c2cc(C(=O)N3CCOCC3)no2)cc1 the results were RORg inh 10µM, VP16 counter inconclusive, MCF10A rereplic inactive, IL1B secr inh inactive and SW480 rereplic inactive.
`CC(=O)Nc1cccc(OCc2cnc(Cl)s2)c1` gave RORg inh inactive, VP16 counter inactive, MCF10A rereplic 0.15µM, IL1B secr inh inactive and SW480 rereplic inactive.
For CCCCNC(=S)N(C)/N=C/c1c(C)[nH]c2ccccc12 the results were RORg inh 12.6µM, VP16 counter inconclusive, MCF10A rereplic inconclusive, IL1B secr inh inactive and SW480 rereplic inactive.
O=C(OCC(O)C1OC(c2ccccc2)OC(COC(=O)c2ccccc2)C1O)c1ccccc1 (configuration not stated) was read as IL1B secr inh inactive.
For Cc1ccc(OCC(=O)OCC(=O)NC2CC2)cc1C the results were MCF10A rereplic inactive, IL1B secr inh inactive and SW480 rereplic inactive.
For COc1ccccc1NC(=S)NC(=O)C1CC1 the results were RORg inh 13µM, VP16 counter inconclusive, MCF10A rereplic inactive, IL1B secr inh inactive and SW480 rereplic inactive.
For O=C(/C=C/c1cccc(C(F)(F)F)c1)OCC(=O)N1CCN(c2ccccc2)CC1 the results were MCF10A rereplic inactive, IL1B secr inh inactive and SW480 rereplic inactive.
`Cc1cc(O)c(-c2cc(C(=O)NCCc3ccc(S(N)(=O)=O)cc3)[nH]n2)cc1C` gave RORg inh inactive, VP16 counter inactive, MCF10A rereplic inactive, IL1B secr inh inactive and SW480 rereplic inactive.
For O=c1c(-c2cccs2)nc2cncnc2n1Cc1ccc(F)cc1 the results were RORg inh inactive and VP16 counter inactive.
Screening O=C(NCCS(=O)(=O)c1ccc(Br)cc1)c1ccc(Cl)cc1 returned RORg inh inactive, VP16 counter inactive, MCF10A rereplic inactive, IL1B secr inh inactive and SW480 rereplic inactive.
CCOc1ccccc1C(=O)NCC(=O)NCC(c1ccco1)N1CCCCC1 (configuration not stated) was read as MCF10A rereplic inactive, IL1B secr inh inactive and SW480 rereplic inactive.
CC(C)(C)c1csc(Sc2ccc([N+](=O)[O-])cn2)n1 was read as RORg inh inactive, VP16 counter inactive, MCF10A rereplic inconclusive, IL1B secr inh -93 and SW480 rereplic inactive[9.22 µM].
`Cc1ccc(-c2cccc(NC(=O)C3C(C(=O)O)[C@@H]4C=C[C@H]3C4)c2)o1` (some centres not stated) gave RORg inh inactive, VP16 counter inactive, MCF10A rereplic inactive, IL1B secr inh inactive and SW480 rereplic inactive.
Screening CC(=O)Oc1ccc2c(c1)C(=O)CCCCCC(=O)O2 returned IL1B secr inh inactive.
For CCCc1ccc(-c2cc(C(=O)N3CCN(c4ccccn4)CC3)c3ccccc3n2)cc1 the results were RORg inh 11µM, VP16 counter 14µM, MCF10A rereplic inconclusive, IL1B secr inh inactive and SW480 rereplic inconclusive.
CC(=O)CCOC1CCCCO1 (configuration not stated) was read as RORg inh inactive and VP16 counter inactive.
`CC(c1ccccc1)n1c(SCC(=O)N2CC(=O)Nc3ccccc32)nc2ccccc2c1=O` (configuration not stated) gave RORg inh inactive, VP16 counter inactive, MCF10A rereplic inconclusive and IL1B secr inh inactive.
C=C(C)COc1ccc(-c2ncnc(C(F)(F)F)c2-c2ccc(OC)cc2)c(O)c1 was read as RORg inh inactive, VP16 counter inactive, MCF10A rereplic inconclusive, IL1B secr inh inactive and SW480 rereplic inconclusive.
Cc1ccccc1-c1cc2c(nn1)-c1ccccc1C2=O was read as RORg inh 10µM, VP16 counter 8.9µM, MCF10A rereplic inconclusive, IL1B secr inh inactive and SW480 rereplic inconclusive.
`O=C(CCCN1C(=O)/C(=C\c2cccs2)SC1=S)Nc1ccc(O)cc1C(=O)O` gave RORg inh 5.6µM, VP16 counter 5.6µM, MCF10A rereplic inactive, IL1B secr inh inactive and SW480 rereplic inactive.
`Cc1ccc(-n2cc(C(=O)c3ccc(N4CCN(C)CC4)cc3)nn2)cc1Cl` gave RORg inh inactive, VP16 counter inactive, MCF10A rereplic 0.731µM, IL1B secr inh inactive and SW480 rereplic inactive.
`OC(COCC(F)(F)C(F)(F)C(F)(F)C(F)F)Cn1c2ccccc2c2ccccc21` (configuration not stated) gave RORg inh inconclusive, VP16 counter 5µM, MCF10A rereplic inconclusive, IL1B secr inh -103 and SW480 rereplic inconclusive.
For CCNc1nc(NCC)nc(N/N=C/c2ccc(OC)cc2)n1 the results were RORg inh 11.2µM, VP16 counter inactive, MCF10A rereplic inactive, IL1B secr inh inactive and SW480 rereplic inactive.
For COc1ccc(-c2c3c([nH]c(=S)c2C#N)CCC3)cc1 the results were RORg inh inactive, VP16 counter inconclusive, MCF10A rereplic inactive, IL1B secr inh inactive and SW480 rereplic inactive.
Screening Cc1cc(C(=O)COC(=O)c2cccnc2Cl)c(C)n1C returned MCF10A rereplic inactive, IL1B secr inh inactive and SW480 rereplic inactive.
